Activity calls are given as the source filed them. The calls were made as follows: active = hit-call score of the fitted dose curve at least 0.9, where 1 is the maximum; inactive = score below 0.9.
Legend:
[1] = read-out: Macrophage colony-stimulating factor (MCSF), CSF1 (gene 1435); test: BSK_hDFCGF_MCSF: BioMAP Diversity Plus: hDFCGF Assay for Macrophage colony-stimulating factor (MCSF) Biomarker Activity (AID 2283060); conditions: primary human foreskin fibroblasts; actives raise or lower the signal
In short: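 Human foreskin primary fibroblasts were treated with test chemical for 24 h, and M-CSF was then measured by ELISA. Data were fitted bidirectionally against DMSO as the negative control and activity baseline.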

[2] = BSK_hDFCGF_SRB: Viability Assessment in the BioMAP Diversity Plus: hDFCGF Assay (AID 2283061); conditions: primary human foreskin fibroblasts;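 also: cells exposed to compound for 24 h before the read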
In short: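 Human foreskin primary fibroblasts were treated with compound and assessed 24 h after dosing. Total protein was measured by sulforhodamine B staining (0.1% SRB after 10% TCA fixation, 560 nm read) as a cytotoxicity marker, with bidirectional fitting against DMSO baseline.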

[3] = read-out: TIMP metallopeptidase inhibitor 1 (TIMP1), TIMP1 (gene 7076); test: BSK_hDFCGF_TIMP1: BioMAP Diversity Plus: hDFCGF Assay for TIMP metallopeptidase inhibitor 1 (TIMP1) Biomarker Activity (AID 2283062); conditions: primary human foreskin fibroblasts; actives raise or lower the signal
In short: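 Primary human foreskin fibroblasts in the hDFCGF system were dosed with compound for 24 h, then TIMP-1 was measured by ELISA. Activity was fitted bidirectionally relative to DMSO control; parallel SRB staining assessed cytotoxicity.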

[4] = read-out: Monokine induced gamma interferon (MIG), CXCL9 (gene 4283); test: BSK_hDFCGF_MIG: BioMAP Diversity Plus: hDFCGF Assay for Monokine induced gamma interferon (MIG) Biomarker Activity (AID 2283063); conditions: primary human foreskin fibroblasts; actives raise or lower the signal
In short: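 ELISA read-out of MIG from primary human dermal fibroblasts 24 h post-dosing. Gain or loss of signal fitted bidirectionally, DMSO as baseline.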

[5] = read-out: Matrix Metallopeptidase 1 (MMP1), MMP1 (gene 4312); test: BSK_hDFCGF_MMP1: BioMAP Diversity Plus: hDFCGF Assay for Matrix Metallopeptidase 1 (MMP1) Biomarker Activity (AID 2283064); conditions: primary human foreskin fibroblasts; actives raise or lower the signal
In short: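 hDFCGF primary fibroblasts (human foreskin); chemical added; 24 h; MMP1 by ELISA; bidirectional fit vs DMSO.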

[6] = read-out: Vascular cell adhesion molecule 1 (VCAM1), VCAM1 (gene 7412); test: BSK_hDFCGF_VCAM1: BioMAP Diversity Plus: hDFCGF Assay for Vascular cell adhesion molecule 1 (VCAM1) Biomarker Activity (AID 2283065); conditions: primary human foreskin fibroblasts; actives raise or lower the signal
In short: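 Primary human foreskin fibroblasts (hDFCGF system) were dosed with chemical and VCAM-1 was measured by ELISA 24 h later. Bidirectional curve fitting used DMSO as negative control and activity baseline.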

[7] = read-out: Plasminogen activator inhibitor-1 (PAI1), SERPINE1 (gene 5054); test: BSK_hDFCGF_PAI1: BioMAP Diversity Plus: hDFCGF Assay for Plasminogen activator inhibitor-1 (PAI1) Biomarker Activity (AID 2283066); conditions: primary human foreskin fibroblasts; actives raise or lower the signal
In short: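 PAI-1 levels, determined by ELISA, served as the endpoint in human foreskin fibroblast cultures exposed to compound for 24 h, with DMSO as baseline.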

[8] = read-out: Intercellular Adhesion Molecule 1 (ICAM1), ICAM1 (gene 3383); test: BSK_KF3CT_ICAM1: BioMAP Diversity Plus: KF3CT Assay for Intercellular Adhesion Molecule 1 (ICAM1) Biomarker Activity (AID 2283067); conditions: primary human keratinocytes with fibroblasts; actives raise or lower the signal
In short: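 Human keratinocyte plus foreskin fibroblast primary co-culture was exposed to chemical for 24 h. ICAM-1 was then quantified by ELISA, and the data were fit bidirectionally against DMSO as the negative control and baseline.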

[9] = read-out: Interferon-gamma inducible Protein 10 (IP10), CXCL10 (gene 3627); test: BSK_KF3CT_IP10: BioMAP Diversity Plus: KF3CT Assay for Interferon-gamma inducible Protein 10 (IP10) Biomarker Activity (AID 2283068); conditions: primary human keratinocytes with fibroblasts; actives raise or lower the signal
In short: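 ELISA read-out of IP-10 after 24 h chemical dosing of human skin primary co-culture (keratinocytes, foreskin fibroblasts). Gain or loss of signal relative to DMSO, bidirectional curve fit.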

[10] = BSK_KF3CT_SRB: Viability Assessment in the BioMAP Diversity Plus: KF3CT Assay (AID 2283069); conditions: primary human keratinocytes with fibroblasts;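 also: fitted for both signal gain and loss against DMSO baseline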
In short: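 Keratinocytes co-cultured with foreskin fibroblasts (human primary); chemical added, 24 h; fix 10% TCA, stain 0.1% SRB, A560. Bidirectional fit vs DMSO.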

[11] = read-out: Interleukin-1 alpha (IL1a), IL1A (gene 3552); test: BSK_KF3CT_IL1a: BioMAP Diversity Plus: KF3CT Assay for Interleukin-1 alpha (IL1a) Biomarker Activity (AID 2283070); conditions: primary human keratinocytes with fibroblasts; actives raise or lower the signal
In short: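 Chemicals were dosed onto co-cultured human keratinocytes and foreskin fibroblasts, IL-1a was quantified by ELISA at 24 h, and activity was fitted in both directions relative to DMSO controls.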

[12] = read-out: TIMP metallopeptidase inhibitor 2 (TIMP2), TIMP2 (gene 7077); test: BSK_KF3CT_TIMP2: BioMAP Diversity Plus: KF3CT Assay for TIMP metallopeptidase inhibitor 2 (TIMP2) Biomarker Activity (AID 2283071); conditions: primary human keratinocytes with fibroblasts; actives raise or lower the signal
In short: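 Keratinocyte–fibroblast co-culture, 24 h exposure; TIMP-2 ELISA, DMSO-normalised bidirectional fit. Parallel SRB (0.1%, TCA-fixed, 560 nm) total-protein staining gauges cytotoxicity.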

[13] = read-out: Transforming growth factor beta 1 (TGFb1), TGFB1 (gene 7040); test: BSK_KF3CT_TGFb1: BioMAP Diversity Plus: KF3CT Assay for Transforming growth factor beta 1 (TGFb1) Biomarker Activity (AID 2283072); conditions: primary human keratinocytes with fibroblasts; actives raise or lower the signal
In short: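 Signal changes in either direction, relative to DMSO, define activity here. TGF-b1 is read by ELISA from a human keratinocyte-fibroblast co-culture 24 h post-dose.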

[14] = read-out: C-C motif chemokine 2 (Homo sapiens) (UniProt P13500); test: BSK_KF3CT_MCP1: BioMAP Diversity Plus: KF3CT Assay for Monocyte Chemoattractant Protein 1 (MCP1/CCL2) Biomarker Activity (AID 2283073); conditions: primary human keratinocytes with fibroblasts; actives raise or lower the signal
In short: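 Human keratinocyte plus foreskin fibroblast primary co-culture exposed to chemical for 24 h. MCP-1 levels measured by ELISA. Bidirectional curve fitting relative to DMSO negative control as baseline.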

[15] = read-out: Matrix Metallopeptidase 9 (MMP9), MMP9 (gene 4318); test: BSK_KF3CT_MMP9: BioMAP Diversity Plus: KF3CT Assay for Matrix Metallopeptidase 9 (MMP9) Biomarker Activity (AID 2283074); conditions: primary human keratinocytes with fibroblasts; actives raise or lower the signal
In short: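 Human keratinocyte/foreskin fibroblast co-culture; compound added; 24 h; MMP-9 by ELISA; bidirectional fit vs DMSO baseline.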

[16] = read-out: urokinase plasminogen activator (uPA), PLAU (gene 5328); test: BSK_KF3CT_uPA: BioMAP Diversity Plus: KF3CT Assay for urokinase plasminogen activator (uPA) Biomarker Activity (AID 2283075); conditions: primary human keratinocytes with fibroblasts; actives raise or lower the signal
In short: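 ELISA readout of uPA, analyzed for signal gain or loss relative to DMSO, from a human primary keratinocyte–foreskin fibroblast co-culture measured 24 h after chemical treatment.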

CD40, CD40 (gene 958) = test: BSK_LPS_CD40: BioMAP Diversity Plus: LPS Assay for CD40 Biomarker Activity (AID 2283076); conditions: primary human HUVEC with PBMC; actives raise or lower the signal
In short: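 Primary human umbilical vein endothelial cells co-cultured with peripheral blood mononuclear cells, LPS-stimulated, were dosed with chemical and read 24 h later. CD40 levels were measured by ELISA and fitted bidirectionally against DMSO as negative control and baseline.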

[17] = read-out: E-selectin (Homo sapiens) (UniProt P16581); test: BSK_LPS_Eselectin: BioMAP Diversity Plus: LPS Assay for Eselectin Biomarker Activity (AID 2283077); conditions: primary human HUVEC with PBMC; actives raise or lower the signal
In short: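 Human umbilical vein endothelial cells co-cultured with peripheral blood mononuclear cells under LPS stimulation; E-selectin measured by ELISA 24 h after chemical dosing. Activity fitted bidirectionally against DMSO as negative control and baseline.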

[18] = read-out: Interleukin-8 (IL8), CXCL8 (gene 3576); test: BSK_LPS_IL8: BioMAP Diversity Plus: LPS Assay for Interleukin-8 (IL8) Biomarker Activity (AID 2283078); conditions: primary human HUVEC with PBMC; actives raise or lower the signal
In short: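 Human umbilical vein endothelial cells co-cultured with PBMC were stimulated with LPS; IL-8 levels were measured by ELISA 24 h after chemical dosing. Activity was fitted bidirectionally against DMSO as negative control and baseline.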

[19] = BSK_LPS_SRB: Viability Assessment in the BioMAP Diversity Plus: LPS Assay (AID 2283079); conditions: primary human HUVEC with PBMC;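 also: total protein by sulforhodamine B absorbance as a cytotoxicity measure; measured one day after compound addition; fitted in both directions against DMSO so loss or gain of signal counts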
In short: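 Human umbilical vein endothelial cells co-cultured with PBMC (LPS system) were dosed for 24 h. Total protein was stained with 0.1% sulforhodamine B after 10% TCA fixation, read at 560 nm, and fitted bidirectionally against DMSO baseline.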

Measured: outcome

Sequence of E-selectin (Homo sapiens) (P16581 whole entry, looked up): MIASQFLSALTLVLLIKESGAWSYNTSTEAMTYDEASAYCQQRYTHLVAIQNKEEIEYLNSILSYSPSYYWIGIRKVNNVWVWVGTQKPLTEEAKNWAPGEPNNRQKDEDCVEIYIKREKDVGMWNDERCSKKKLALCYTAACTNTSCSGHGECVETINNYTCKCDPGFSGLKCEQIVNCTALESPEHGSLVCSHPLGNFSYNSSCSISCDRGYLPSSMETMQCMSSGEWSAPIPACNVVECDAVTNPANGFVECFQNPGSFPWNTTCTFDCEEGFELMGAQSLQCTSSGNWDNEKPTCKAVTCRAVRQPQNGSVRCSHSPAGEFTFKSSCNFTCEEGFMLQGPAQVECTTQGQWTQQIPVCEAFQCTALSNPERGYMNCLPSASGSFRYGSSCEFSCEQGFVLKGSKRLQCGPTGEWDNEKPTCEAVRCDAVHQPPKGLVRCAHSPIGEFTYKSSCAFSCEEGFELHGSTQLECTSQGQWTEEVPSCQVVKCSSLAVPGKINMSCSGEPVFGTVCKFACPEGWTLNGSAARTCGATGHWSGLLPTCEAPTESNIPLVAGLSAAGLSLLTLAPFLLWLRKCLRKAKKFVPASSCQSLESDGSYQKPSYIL

CCNc1nc(Cl)nc(NC(C)(C)C)n1
inactive: all assays above

Cc1ccc([N+](=O)[O-])cc1C
not listed: [16]
inactive: all other assays above

c1ccc2c(c1)sc1ccccc12
not listed: [6]
inactive: all other assays above

Source: PubChem BioAssay (EPA / NIEHS)
